Results on 48 compounds are retold here after article PMC4336329 (PLoS ONE, 2015).

Among all 310,000 compounds or so, about 14,000 (4.5%) showed an effect of 50% or more. The effect is printed as a negative number. For the sample, strong results were picked, then their nearest neighbours and some compounds at random.
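Also: peak tail current of the secondary pulse compared with the same well before compound.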

Chain of human ether-à-go-go-related gene (hERG) potassium channel (Q12809 whole entry, looked up): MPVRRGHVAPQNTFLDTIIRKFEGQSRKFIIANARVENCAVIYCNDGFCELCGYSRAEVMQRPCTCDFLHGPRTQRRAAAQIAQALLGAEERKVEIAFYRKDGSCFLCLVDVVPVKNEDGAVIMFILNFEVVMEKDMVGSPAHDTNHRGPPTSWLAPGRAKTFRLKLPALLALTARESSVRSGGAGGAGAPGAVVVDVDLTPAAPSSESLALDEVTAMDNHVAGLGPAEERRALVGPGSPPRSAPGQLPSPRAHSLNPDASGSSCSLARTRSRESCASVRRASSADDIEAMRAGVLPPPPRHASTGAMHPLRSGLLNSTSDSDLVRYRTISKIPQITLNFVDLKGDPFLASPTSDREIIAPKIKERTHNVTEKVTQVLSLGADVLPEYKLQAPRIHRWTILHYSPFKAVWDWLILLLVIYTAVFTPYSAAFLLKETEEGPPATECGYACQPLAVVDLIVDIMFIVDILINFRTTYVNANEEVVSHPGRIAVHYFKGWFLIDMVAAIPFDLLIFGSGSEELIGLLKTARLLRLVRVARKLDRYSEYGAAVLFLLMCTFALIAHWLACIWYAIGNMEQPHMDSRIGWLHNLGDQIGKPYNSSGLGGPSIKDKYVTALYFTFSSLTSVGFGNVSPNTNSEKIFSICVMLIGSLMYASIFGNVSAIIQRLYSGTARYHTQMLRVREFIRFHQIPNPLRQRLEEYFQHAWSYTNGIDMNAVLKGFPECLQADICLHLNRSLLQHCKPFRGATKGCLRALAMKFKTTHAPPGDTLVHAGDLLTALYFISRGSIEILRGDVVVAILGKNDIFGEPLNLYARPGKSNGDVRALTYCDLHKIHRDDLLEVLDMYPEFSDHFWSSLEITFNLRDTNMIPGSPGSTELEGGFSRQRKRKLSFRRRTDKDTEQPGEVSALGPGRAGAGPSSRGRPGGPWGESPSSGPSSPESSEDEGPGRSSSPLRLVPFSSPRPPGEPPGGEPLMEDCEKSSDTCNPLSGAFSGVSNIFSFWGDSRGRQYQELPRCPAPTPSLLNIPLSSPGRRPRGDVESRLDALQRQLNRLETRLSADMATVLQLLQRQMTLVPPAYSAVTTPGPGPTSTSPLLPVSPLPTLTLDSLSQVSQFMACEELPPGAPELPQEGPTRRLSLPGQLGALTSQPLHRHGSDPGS

The assay concerns the target human ether-à-go-go-related gene (hERG) potassium channel (human, UniProt Q12809). Put plainly: primary screen, population patch clamp on CHO cells stably expressing hERG; higher = less effect of the substance.
Turning to `CCC(=O)N1CCc2cc(OC)c(OC)cc2C1COc1ccc(C(=O)OC)cc1` (stereo not drawn), the “hERG current change (%, negative = inhibition) at 10uM” value is recorded as -1.37%.
Then `Cc1ccc(Nc2c(-c3ccccn3)nc3cccc(C)n23)cc1`, with 10.1%; and `CCOc1cc(/C=C(\C#N)C(=O)NCc2cccnc2)ccc1O`, with -8.66%.
Then `O=C1C(=O)N(CC2CCCO2)C(c2ccco2)/C1=C(/O)c1ccc(F)cc1` (stereo not drawn), with -13.4%; and `CCOC(=O)NCN1C(=O)C2C3C=CC(C3)C2C1=O` (stereo not drawn), with -11.9%; and `O=C(c1ccco1)N1CCN(c2ncnc3c2[nH]c2ccc(Cl)cc23)CC1`, with -65.2%.
The figure for `COc1ccc(C2c3[nH]c4ccccc4c3CCN2Cc2ccoc2)c(F)c1` (stereo not drawn) is -36.9%; for `CCOc1ccc(NC(=O)[C@@H]2CCCN2C(=O)c2cccs2)cc1S(=O)(=O)N1CCCCC1` it is 10.5%.
As to `COc1cccc(NC(=S)N(C)C2CCN(C)CC2)c1`, the “hERG current change (%, negative = inhibition) at 10uM” value is recorded as 11%.
Then `O=C(N/C(=C/c1ccc(Br)cc1)C(=O)N1CCOCC1)c1ccc(Br)o1`, with -70.2%.
Then `COc1ccc([C@H]2CC(=O)C=C(c3ccccc3)C2)cc1OC`, with -3.04%.
Then `CC(=O)Nc1ccc(S(=O)(=O)N2CCN(C(=O)C3COc4ccccc4O3)CC2)cc1` (stereo not drawn), with -7.33%; and `CCc1cccc(CC)c1C(OC(C)=O)c1cccnc1` (stereo not drawn), with -0.238%; and `O=C(c1cccc(C(=O)N2CCN(c3ccccc3F)CC2)c1)N1CCN(c2ccccc2F)CC1`, with -2.32%.
Consider `COc1cc(C(=O)NC(=S)NNC(=O)c2ccc3c(c2)OCO3)cc(OC)c1OC`, for which the “hERG current change (%, negative = inhibition) at 10uM” value is on record as 8.08%.
As for `COc1cccc(CN2CCN(Cc3cccc4c3OCO4)CC2CCO)c1` (stereo not drawn), the “hERG current change (%, negative = inhibition) at 10uM” value is listed as -23.2%.
The figure for `Cc1[nH]n(-c2ccccc2)c(=O)c1C=NCc1ccco1` is -10.7%; for `Cl.O=C(NCC(c1cccs1)N1CCOCC1)c1cc2ccccc2o1` (stereo not drawn) it is -15.7%; for `Cc1cccn2c(=O)c3cc(C(=O)NCC4CCCO4)c(=N)n(Cc4ccc(F)cc4)c3nc12` (stereo not drawn) it is -75.7%.
As for `S=C(NCc1ccco1)N1CCN(C/C=C/c2ccccc2)CC1`, the “hERG current change (%, negative = inhibition) at 10uM” value is reported as -56.2%.
With `CCCc1nc(SCc2ccccn2)c2c(=O)n(C)c(=O)n(C)c2n1`, the “hERG current change (%, negative = inhibition) at 10uM” value was -59.1%.
Then `COc1cccc(CNC(=O)C2=C(C)C(=O)OC23CCC(C)CC3)c1` (stereo not drawn), with -5.65%; and `CC(C)(C)OC(=O)NCCCC[C@H](NC(=O)c1[nH]cnc1C(=O)Nc1ccccc1)C(=O)OC(C)(C)C`, with 15.6%.
Turning to `Cc1ccc(CNc2nc(C)c(C(=O)N(C)C)s2)cc1`, the “hERG current change (%, negative = inhibition) at 10uM” value came to 4.98%.
With `CCCNCC(O)Cn1c2ccccc2n2c(=O)cc(C)c(C#N)c12` (stereo not drawn), the “hERG current change (%, negative = inhibition) at 10uM” value is -29.7%.
As to `O=C(NC1CCN(Cc2ccc(Cl)cc2Cl)CC1)c1ccccc1`, the “hERG current change (%, negative = inhibition) at 10uM” value is -53.9%.
With `Cc1c(Cl)cccc1NC(=O)CN1CCN(CCN=CC2=C(O)CC(c3ccccc3)CC2=O)CC1` (stereo not drawn), the “hERG current change (%, negative = inhibition) at 10uM” value is -19.9%.
The figure for `Cc1ncoc1C(=O)NC1CC(C)(C)Cc2c1cnn2-c1ccccc1` (stereo not drawn) is -20.5%.
Turning to `CCCc1cc(=O)oc2cc(OCC(=O)N3CCC(C(=O)O)(c4ccccc4)CC3)ccc12`, the “hERG current change (%, negative = inhibition) at 10uM” value was 6.41%.
Take `O=C(CN1CCC(n2nnc3cc(F)ccc32)CC1)NCCc1nc2ccccc2[nH]1`: the “hERG current change (%, negative = inhibition) at 10uM” value is -31.6%.
Then `Cc1ccccc1NC(=O)CSc1n[nH]c(-c2ccco2)n1`, with 10.1%; and `CC1(C)CC(=O)C(C=NCC2CCN(C(=S)Nc3ccccc3)CC2)=C(O)C1`, with -3.98%.
Then `Cn1cc(-c2nnnn2-c2ccc(Cl)cc2)c(C(F)(F)F)n1`, with -4.49%.
The figure for `Cc1ccc(-n2nc3c(N4CCC(C(=O)N5CCN(C)CC5)CC4)nnc(C)c3c2C)cc1` is 11.9%; for `O=C(c1cnn2c(C(F)F)cc(-c3ccccc3)nc12)N1CCc2ccccc2C1` it is -15.6%; for `CCCCc1oc2c(c(=O)c1C)C(=O)CC(c1ccccc1)C2` (stereo not drawn) it is -59.8%.
Consider `C=CCNC(=S)N1CCN(c2ccccc2Cl)CC1`, for which the “hERG current change (%, negative = inhibition) at 10uM” value is -6.87%.
The figure for `C=CCc1c(C)nc(C)nc1N/N=C/c1ccc(F)cc1` is -30.9%; for `CCOc1ccc(N2CC(C(=O)N3CCc4ccccc43)CC2=O)cc1` (stereo not drawn) it is -47.6%; for `O=C(/C=C/c1ccco1)NC(=S)Nc1ccccn1` it is -3.42%.
The figure for `CN1C(=O)C(=Cc2cc([N+](=O)[O-])ccc2N2CCCCC2)C(=O)N(C)C1=O` is 19.3%; for `CC12CCC(C(=O)NCCc3ccccc3)(OC1=O)C2(C)C` (stereo not drawn) it is 9.83%; for `Fc1ccc(-[n+]2nc(Nc3ccccc3)sc2-c2c3ccccc3cc3ccccc23)cc1.[Cl-]` it is 18.2%.
The figure for `CCN(CC(=O)NCc1ccco1)S(=O)(=O)c1ccc(OC)cc1` is 3.31%; for `CSc1ccccc1C(=O)C1CCCN(Cc2ccn[nH]2)C1` (stereo not drawn) it is -8.34%.
Consider `CC1(OC(=O)C2CCCC2)C(=O)C=C2C=C(c3ccsc3)N(Cc3ccc4c(c3)OCO4)C=C2C1=O` (stereo not drawn), for which the “hERG current change (%, negative = inhibition) at 10uM” value is reported as -79.6%.
Then `CC1=Nc2ccc(Br)cc2C(c2ccccc2)N1CC(=O)O` (stereo not drawn), with 33.7%; and `Cc1ccc(SCCOCCN2CC(C)OC(C)C2)cc1.Cl` (stereo not drawn), with -12.4%.
